# Source: PubChem BioAssay (NCATS)
# Values without a mark were called inactive. Records with an inconclusive call do not appear. Where a call stands in place of a potency, no number is given. Activity calls are given as the source filed them. The call rests on the fitted dose curve; in most records, active means well fitted curve in the direction sought with a large enough effect; inconclusive means small, poorly fitted or top-dose-only effect, or another doubt; inactive means no such curve, though single readings can be large; an effect the other way counts as inactive or inconclusive.
# Key:
# [1] = biological target: Glutathione peroxidase 1 (Homo sapiens) (UniProt P07203); assay: Primary qHTS Assay for Inhibitors of Recombinant Selenoprotein Glutathione Peroxidase 1 (GPX1) (AID 1845191); further: nearly all actives have a fitted effect of over 65% in size
# Procedure, shortened: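 10 nM GPX1 + cpd, 30 min RT; start w/ 1 mM GSH, 0.5 mM cumene hydroperoxide, 0.5 mM NADPH, 100 nM GR, 0.01% BSA; buffer 50 mM Tris-HCl pH 7.5, 2 mM EDTA, 150 mM NaCl; Fl 340/450, 0 & 15 min.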
# [2] = biological target: Phospholipid hydroperoxide glutathione peroxidase GPX4 (Homo sapiens) (UniProt P36969); assay: Primary qHTS Assay for Inhibitors of Recombinant Selenoprotein Glutathione Peroxidase 4 (GPX4) (AID 1845192); further: nearly all actives have a fitted effect of over 65% in size
# Procedure, shortened: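 NADPH consumption, followed by fluorescence at 340/450 nm between 0 and 15 min, reports GPX4 activity via coupled glutathione reductase (100 nM). Enzyme 200 nM was pre-exposed to compound 30 min; 0.5 mM cumene hydroperoxide and 1 mM GSH served as substrates.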
# [3] = biological target: Luciferin 4-monooxygenase (Photinus pyralis) (UniProt P08659); assay: Primary firefly luciferase (FLuc) qHTS assay for identification of artifact compounds. (AID 1845220); further: nearly all actives have a fitted effect of over 60% in size; further: potency means the concentration at half of the fitted maximal effect
# Procedure, shortened: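 Compounds sat 15 min at room temperature with 10 uM luciferin and 10 uM ATP (pH 7.6 Tris acetate). Firefly luciferase (10 nM final) was then added, and luminescence was read 5 min later. Data normalized to no-enzyme and DMSO controls were Hill-fitted.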
# [4] = system: Nanoluciferase (engineered Oplophorus gracilirostris luciferase); assay: Primary Nanoluciferase (NLuc) qHTS assay for identification of artifact compounds. (AID 1845222); further: series mostly up to about 54 µM
# Procedure, shortened: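 Luminescence from secreted NLuc (filtered, 1:55-diluted S16 cell medium) read 5 min after Nano-Glo substrate; compounds preincubated 15 min, RT. Hill fits of inhibition normalized to DMSO and no-enzyme.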
# [5] = Primary redox qHTS assay for identification of artifact compounds. (AID 1845223)
# Procedure, shortened: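 Amplex Red (25 uM) and HRP (250 mU/mL) in HBSS, with compounds for 15 min, then 250 uM DTT for 30 min, room temperature, dark. Fluorescence 525/598 nm read; normalized to DMSO and 10 uM DA3003; Hill fit.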
# Sequence of Glutathione peroxidase 1 (Homo sapiens) (P07203 whole entry, looked up): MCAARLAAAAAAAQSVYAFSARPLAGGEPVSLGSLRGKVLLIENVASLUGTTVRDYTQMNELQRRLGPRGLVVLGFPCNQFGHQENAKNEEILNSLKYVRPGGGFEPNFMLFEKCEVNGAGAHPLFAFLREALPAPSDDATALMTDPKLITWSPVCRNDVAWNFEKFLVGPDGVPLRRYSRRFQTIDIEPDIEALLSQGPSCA
# Sequence of Phospholipid hydroperoxide glutathione peroxidase GPX4 (Homo sapiens) (P36969 whole entry, looked up): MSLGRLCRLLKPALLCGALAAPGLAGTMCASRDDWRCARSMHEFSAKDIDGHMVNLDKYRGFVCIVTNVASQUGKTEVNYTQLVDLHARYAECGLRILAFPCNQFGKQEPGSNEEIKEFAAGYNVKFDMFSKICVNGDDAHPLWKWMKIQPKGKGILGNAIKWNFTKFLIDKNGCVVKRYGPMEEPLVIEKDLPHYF
Structure (SMILES),Potency [1],Potency [2],Potency [3],Potency [4],Potency [5]
O=C(OC1C=C(CO)C2C(OC3OC(CO)C(O)C(O)C3O)OC=CC12)c1ccc(O)cc1 (stereo not given),inactive,inactive,inactive,inactive,inactive
O=C1C=CC(O)(/C=C/C(=O)OC[C@H]2O[C@@H](Oc3ccc(O)cc3)[C@H](O)[C@@H](O)[C@@H]2O)C=C1,inactive,inactive,inactive,inactive,inactive
COC(=O)C1=CO[C@@H](O[C@@H]2O[C@H](CO)[C@@H](O)[C@H](O)[C@H]2O)C2C1C(=O)C[C@H]2C (stereo not given in full),inactive,inactive,inactive,inactive,inactive
COC(=O)C1=CO[C@@H](O[C@@H]2O[C@H](CO)[C@@H](O)[C@H](O)[C@H]2O)[C@H]2[C@@H]1C=C[C@@]21C=C([C@H](C)O)C(=O)O1,inactive,inactive,inactive,inactive,inactive
C=C1CCC2C(C)(C)C(O)CCC2(C)C1CCC(C)CCOC(C)=O (stereo not given),inactive,inactive,inactive,inactive,inactive
COc1cc(O)cc(C)c1C(=O)OC1C(CO)OC(OC2C(O)C(O)C(O)C(O)C2O)C(O)C1O (stereo not given),inactive,inactive,inactive,inactive,inactive
CN1CCN(Cc2ccc(-c3cnc4[nH]cc(-c5ccc6[nH]ccc6c5)c4c3)cc2)CC1,inactive,inactive,6.75 µM (active),inactive,inactive
Cc1cccc(C)c1-n1c(=O)c2cnc(Nc3ccc(N4CCN(C)CC4)cc3)nc2n2c3ccccc3nc12,inactive,inactive,inactive,inactive,inactive
COC(=O)C1=CO[C@@H](O[C@@H]2O[C@H](CO)[C@@H](O)[C@H](O)[C@H]2O)[C@@H]2C(CO)=CC[C@]12O,inactive,inactive,inactive,inactive,inactive
COC1C(CO)OC(n2cnc3c(=O)[nH]cnc32)C1O (stereo not given),inactive,inactive,inactive,inactive,inactive
CC(=O)c1ccc2c(c1)C(O)C(C(C)(C)O)O2 (stereo not given),inactive,inactive,inactive,inactive,inactive
COc1cc(/C=C/CO)cc(OC)c1O[C@@H]1O[C@H](CO[C@@H]2O[C@H](CO)[C@@H](O)[C@H](O)[C@H]2O)[C@@H](O)[C@H](O)[C@H]1O,inactive,inactive,inactive,inactive,inactive
OCC(CO[C@@H]1O[C@H](CO)[C@@H](O)[C@H](O)[C@H]1O)c1ccc2c(c1)OCO2 (stereo not given in full),inactive,inactive,inactive,inactive,inactive
COC1=CC(=O)CC(C)C12Oc1cc(OC)cc(O)c1C2=O (stereo not given),inactive,inactive,inactive,inactive,inactive
COC(=O)C(C)C1CCC2(C)C(=O)C=CC(C)(O)C2C1O (stereo not given),inactive,inactive,inactive,inactive,inactive
CC(C)CC(=O)OC1OC=C(CO[C@@H]2O[C@H](CO)[C@@H](O)[C@H](O)[C@H]2O)C2CC(O)C(O)(CO)C12 (stereo not given in full),inactive,inactive,inactive,inactive,inactive
C/C=C/C=C/C(=O)N1CC[C@]23c4ccccc4N[C@H]4N(C)c5cccc6c5[C@@]42CCN([C@H]6C2OC2(C)C)[C@H]13 (stereo not given in full),inactive,inactive,inactive,inactive,inactive
C[C@@H]1C(=O)OC[C@H]2C(C(=O)O)=C[C@@H]3CC(C)(C)C[C@]312,inactive,inactive,inactive,inactive,inactive
CC(Cc1cc2c(c(C(N)=O)c1)N(CCCO)CC2)NCCOc1ccccc1OCC(F)(F)F (stereo not given),inactive,inactive,inactive,inactive,inactive
C/C1=C\CC[C@H](C)CCO[C@@H]2O[C@H](CO[C@@H]3OC[C@](O)(COC1=O)[C@H]3O)[C@@H](O)[C@H](O)[C@H]2O,inactive,inactive,inactive,inactive,inactive
CCOCCn1nc(CC)c2nc(N3CCC(C(=O)O)CC3)nc(Nc3cc(C)ccn3)c21,inactive,inactive,inactive,inactive,inactive
C[C@]1(CO)CCC[C@]2(C)C3=C(CCC12)COC3 (stereo not given in full),inactive,inactive,inactive,inactive,inactive
CCN(CC)c1ccc2c(O)c(C=Nc3ccc(CC(=O)O)c(-c4c5c(nc6ccccc46)CCC(C(=O)NN)C5)c3)c(=O)oc2c1 (stereo not given),inactive,inactive,6.01 µM (active),inactive,inactive
C=C1CCC2C(C)(C(=O)O)CCCC2(C)C1CC/C(=C\CO)CO (stereo not given),inactive,inactive,inactive,inactive,inactive
C[C@H]1O[C@@H](O[C@H]2CC[C@@]3(C)C(CC[C@]4(C)C3CC=C3C5CC(C)(C)CC[C@]5(C(=O)O)CC[C@]34C(=O)O)C2(C)C)[C@H](O)[C@@H](O)[C@@H]1O (stereo not given in full),inactive,inactive,inactive,inactive,inactive
